Screening results (PubChem BioAssay)
In the library only some 4.8% were active in any assay of this set; here they are far more common.
SMARCA2 activ – increases SMARCA2 function in MMTV reporter cells. MG213 cells, MMTV-luciferase reporter, dexamethasone, overnight. activation, % at 9.1 µM. 1% of 370,000 active; in the data active = activation above about 7.8%;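 also: 0% = vehicle wells and 100% = reference activator wells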
hgDAF-12 ag – activates the H. glycines DAF-12 receptor ligand-binding domain; HEK293 GAL4-hgDAF12 UAS-luciferase reporter, agonist luminescence; normalized to butyrate control; activation, % at 6.8 µM; 1.8% of 370,000 active; AID 687014;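 active = activation above a cutoff set at the mean of all screened compounds plus 3 SD, cut at about 10% in these data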;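 also: 0% = DMSO wells and 100% = sodium butyrate wells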
DAX1 inh-1 – inhibits human nuclear receptor DAX1 | 0.99% of 340,000 active | inhibition, % at 6.75 µM | HEK293 Gal4-DAX1 luciferase reporter, luminescence;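 active = inhibition above the mean over all tested compounds plus 3 SD, cut at about 4.2% in these data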;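 also: 0% = DAX1-transfected cells with DMSO and 100% = empty-vector control cells with DMSO; inhibition shows as a rise in luminescence from relieved DAX1 repression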
ssDAF12 agonist – activators of S. stercoralis DAF-12 nuclear receptor. HEK293 ssDAF-12/GRIP1 lit1-tk-luc reporter, luminescence; % of 3 µM dafachronic acid response. activation, % at 6.8 µM. 1% of 370,000 active. AID 652126;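 active = activation above the mean over all tested compounds plus 3 SD, cut at about 0.9% in these data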;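 also: 0% = DMSO-only wells and 100% = 3 µM delta7-dafachronic acid wells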
DAX1 inh-2 – inhibitors of DAX1 repression of SF-1 activated StAR promoter; inhibition, % at 6.8 µM; 1.1% of 370,000 active; HEK293T StAR-luciferase reporter, SF-1/DAX-1 repression relief;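 active = inhibition above the mean over all tested compounds plus 3 SD, cut at about 3.6% in these data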;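 also: 0% = DAX-1 cells with DMSO and 100% = cells lacking DAX-1 with DMSO; higher inhibition means more luminescence from relief of DAX-1 repression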
hcDAF12 agonist – activators of H. contortus DAF-12 nuclear receptor | activation, % at 6.8 µM | 1.4% of 370,000 active | AID 652067 | HEK293 hcDAF-12 lit1-tk-luc reporter, luminescence; 0% DMSO, 100% Δ7-dafachronic acid;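 active = activation above the mean of all tested compounds plus 3 SD, cut at about 5.5% in these data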;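 also: 100% = response to 3 µM Δ7-dafachronic acid high control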
LXR ag – LXR-beta agonism as hcDAF-12 counter-screen; shares compounds with hcDAF12 agonist; HEK293 Gal4-LXR tk-luc reporter, luminescence, 24 h; normalized: DMSO 0%, positive control 100%; 3,400 tested, under 10 active; activation, % at 6.8 µM; AID 743027;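 active = mean percent activation of the reporter above a cutoff set as the average over tested compounds plus their standard deviation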
Target sequence (P55055 whole entry, looked up, the tested form may be a part): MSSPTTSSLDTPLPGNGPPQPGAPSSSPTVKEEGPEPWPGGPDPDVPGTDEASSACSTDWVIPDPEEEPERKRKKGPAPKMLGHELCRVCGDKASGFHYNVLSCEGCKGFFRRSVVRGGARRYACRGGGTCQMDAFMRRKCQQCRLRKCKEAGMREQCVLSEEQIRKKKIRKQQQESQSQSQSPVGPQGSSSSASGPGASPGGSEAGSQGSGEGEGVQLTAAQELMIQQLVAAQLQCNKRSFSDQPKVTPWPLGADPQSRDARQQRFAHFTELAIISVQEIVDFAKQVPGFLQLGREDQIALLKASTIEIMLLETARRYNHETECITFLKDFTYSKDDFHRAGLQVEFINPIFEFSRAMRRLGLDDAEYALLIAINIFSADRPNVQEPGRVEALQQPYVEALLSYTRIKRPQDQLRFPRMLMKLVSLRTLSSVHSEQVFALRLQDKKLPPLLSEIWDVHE
hcDAF12 ag – hcDAF-12 agonism, confirmation assay. shares compounds with hcDAF12 agonist. HEK293 hcDAF-12 lit1-tk-luc reporter, luminescence; % of Δ7-dafachronic acid response. activation, % at 6.8 µM. 61% of 3,400 active. AID 743032;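 active = mean activation across triplicate tests above the threshold derived from the earlier primary screen, cut at about 5.5% in these data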;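 also: 0% = DMSO only wells and 100% = 3 µM Δ7-dafachronic acid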
* hit, by the source's call; . = no result given.

SMILES	SMARCA2 activ	hgDAF-12 ag	DAX1 inh-1	ssDAF12 agonist	DAX1 inh-2	hcDAF12 agonist	LXR ag	hcDAF12 ag
COc1ccc(C)c2sc(=NC(=O)c3ccccc3)n(C)c12	1	3	1	0	2	10*	2	13*
Cc1ccc2c(c1)Sc1c(ccc3ccccc13)N2	4	21*	4.8*	3.2*	3	14*	1	8.0*
CCc1ccc2c(c1)C(=O)c1ccccc1C2=O	4	11*	0	2.5*	1	8.0*	1	9.8*
Cc1cc(C)n2nc(Nc3ccccc3)cc2n1	0	2	1	0	1	7.2*	0	11*
CC(C)=N/N=C(/c1ccc([N+](=O)[O-])cc1)C12CN3CN(CN(C3)C1)C2	2	-1	0	-1	0	6.9*	0	0
Cc1ccc2nc(-c3ccc(N)cc3)sc2c1	3	9	.	1.6*	4.2*	11*	2	13*
CC(=O)Nc1c(C(=O)Nc2ccc3c(c2)OCO3)oc2ccccc12	3	9	3	1	2	7.6*	1	6.8*
O=C(COC(=O)c1cccc(S(=O)(=O)N2CCCCC2)c1)NCc1ccccc1	2	1	0	-1	1	0	.	.
O=C1NC[C@H](CCCCN2C[C@H](Cc3ccccc3)N(CCC3CCCCC3)C(=O)C2=O)N(CC2CCCCC2)C1=O	4	3	.	-1	-1	0	.	.
Cc1ccc2nc(-c3sc4nc(C)cc(C)c4c3N)[nH]c2c1	3	4	0	2.3*	4.0*	17*	2	24*
Cc1ccc(-c2noc(-c3ccccc3F)n2)cc1	3	12*	2	2.1*	3.7*	17*	2	13*
CCOC(=O)COn1c(=O)c(-c2cc3ccccc3o2)[n+]([O-])c2ccccc21	4	9	1	1.0*	3	9.3*	1	14*
CCNS(=O)(=O)c1ccc(CCC(=O)Nc2cc(Cl)ccc2Oc2ccccc2)cc1	-5	-2	-3	-2	-3	-3	.	.
COc1cccc(/C=N/Nc2ccccc2C(=O)O)c1O	5	9	5.0*	1.4*	3	7.8*	1	11*
Cc1cccc(Nc2nnc(SC/C(O)=C(\C#N)c3nc4ccccc4[nH]3)s2)c1	1	0	0	1.5*	1	7.2*	0	7.0*
Cc1cccc(-c2cc3c(N=O)c4ccccc4c-3n[nH]2)c1	7	17*	6.9*	1.2*	3.9*	12*	2	17*
CCOc1ccc(Br)cc1CNCCN1CCOCC1	-4	0	0	-1	0	13*	0	1
COc1ccccc1Oc1ccc(N/C=C/C(=O)c2ccc(C)o2)cc1	1	0	-1	-2	0	-1	.	.
C/C(=N\NC(=O)c1ccccc1O)c1cccc(NC(=O)c2ccccc2)c1	4	9	3	1.3*	0	7.0*	0	5
CC1(C)Cc2c(sc3nc(C4CCCCC4)n(N)c(=O)c23)CO1	-1	1	1	-1	0	0	.	.
Cc1ccnc(NC(=O)Nc2cccc(F)c2)c1	1	17*	-1	1.5*	3.7*	16*	2	15*
Cc1nc2sc3c(c2c(=O)n1N)CCC3	-1	1	1	-2	2	-1	.	.
O=C(NNC(=O)c1ccccc1Br)c1ccc2nc[nH]c2c1	-1	-1	1	-1	2	0	.	.
Cc1c(O)ccc(/C=N/Nc2ncccc2[N+](=O)[O-])c1O	3	10	0	1.2*	1	7.5*	2	6.0*
COc1ccc(F)cc1-c1cc(C(=O)Nc2cccnc2)[nH]n1	0	8	.	-1	2	-1	.	.
SMILES	SMARCA2 activ	hgDAF-12 ag	DAX1 inh-1	ssDAF12 agonist	DAX1 inh-2	hcDAF12 agonist	LXR ag	hcDAF12 ag
CCCS(=O)(=O)N1CCCC(C(=O)N2CCN(c3ccccn3)CC2)C1 (stereo not given)	-2	2	2	-2	0	2	.	.
O=C(Nc1nc2c(s1)CN(Cc1ccccc1)CC2)C1CCCC1	-2	3	0	0	0	-1	.	.
Cc1ccc2[nH]c(O)c(N=Nc3ccccc3[N+](=O)[O-])c2c1	-2	3	1	0	1	3	.	.
COc1ccccc1NC(=S)NNC(=O)c1ccncc1	4	4	-1	-1	0	-1	.	.
O=C(Cc1cccs1)Nc1cccc(-c2nc3cc4ccccc4cc3[nH]2)c1	4	13*	1	1	3	9.4*	2	5
O=C(O)CSC1CC(=O)N(c2ccc(F)cc2)C1=O (stereo not given)	-4	2	0	-1	1	-1	.	.
CSc1ccc(CNC(=O)C2Cc3cc(S(=O)(=O)N4CCCC4)ccc3N2C(C)=O)cc1 (stereo not given)	-2	0	0	-1	-1	1	.	.
Cc1ccc(N=C2NC(=O)/C(=C/c3cccs3)S2)cc1C	3	-1	0	-2	-1	-1	.	.
COc1ccc(C(C(=O)N(C)C2CCCC2)N(Cc2ccc(F)cc2)C(=O)c2ncn[nH]2)cc1OC (stereo not given)	-6	-1	.	-1	0	-1	.	.
CCOc1ccc2[nH]c3c(N4CCc5ccccc5C4)ncnc3c2c1	-1	1	.	-3	-1	-4	.	.
O=C1N/C(=C\c2ccc(O)cc2)C(=O)c2ccccc21	.	.	-1	.	.	.	.	.
CCOC(=O)Nc1ccc2c3c(cccc13)-c1ccccc1-2	4	7	1	0	4.2*	8.2*	0	7.7*
CCOC(=O)CNC(=O)CSc1nc(C)cc(C)c1C#N	-3	1	0	-1	-1	-1	.	.
CCN1CCCC1CNC(=O)c1ccc2c(c1)NC(=O)/C(=C\c1ccccc1Cl)S2 (stereo not given)	3	-3	0	-1	0	1	.	.
OCCC1CN(Cc2ccccc2O)CCN1CCCc1ccccc1 (stereo not given)	1	0	-1	-1	0	7.8*	0	1
CN(c1ccccc1C(=O)Nc1ccc(F)c(F)c1)S(C)(=O)=O	1	-2	0	-2	0	-2	.	.
COc1ccc(NC(=O)CCCC(=O)c2ccccc2)cc1OC	-3	-1	-1	-1	0	-1	.	.
